Consider 8 compounds from PubChem BioAssay (NCI).

What all share (experiment): NCI-60 one-dose screen, 48 h (100 = growth as untreated, 0 = no growth, -100 = all killed)
One assay relates to NCI-H23 lung. The note with it: 10 µM unless noted.
Another assay has as its system NCI-H226 lung. The note with it: 10 µM unless noted.
Another assay has as its system NCI-H322M lung. The conditions noted are these: 10 µM unless noted.
The next assay has as its system HOP-62 NSCLC. The conditions noted are these: 10 µM unless noted.
In the next assay the test system is NCI-H460 lung. The note with it: 10 µM unless noted.
The next assay relates to HOP-92 NSCLC. The note with it: 10 µM unless noted.
For another assay, the system named is NCI-H522 lung. The note with it: 10 µM.
A further assay relates to 786-0 renal. The conditions noted are these: 10 µM unless noted.
The next assay has as its system COLO 205 colon. The conditions noted are these: 10 µM unless noted.
A further assay relates to K-562 leukemia. The conditions noted are these: 10 µM unless noted.
A further assay relates to MALME-3M melanoma. The conditions noted are these: 10 µM unless noted.
The test system of another assay is MDA-MB-231 breast. The conditions noted are these: 10 µM unless noted.
The subject of a further assay is SF-268 CNS. The conditions noted are these: 10 µM unless noted.
For the next assay, the system named is SF-295 CNS. The note with it: 10 µM unless noted.
The test system of the next assay is SF-539 CNS. The note with it: 10 µM unless noted.
Another assay has as its system UACC-257 melanoma. The conditions noted are these: 10 µM unless noted.
In the next assay the test system is M14 melanoma. The note with it: 10 µM unless noted.
The subject of a further assay is DU-145 prostate. The conditions noted are these: 10 µM unless noted.
Another assay deals with RXF 393 renal. The note with it: 10 µM unless noted.

The panel holds about 83,000 compounds, 20% with a hit somewhere; the sample as a whole holds those more often.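 Activity criterion: percent growth below 10, measured after cells in 96-well plates were exposed to a single compound concentration for 48 hours.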 Unmarked numbers belong to inactive results. The source made the active and inactive calls.

In the case of `Cc1ccc(S(=O)(=O)NCCN2c3nc4ccccc4cc3Sc3cc4ccccc4nc32)cc1`, the growth was 56.9% in the assay on NCI-H23 lung; 65.6% in the assay with NCI-H226 lung; 91.7% in the assay with NCI-H322M lung; 55.8% in the assay on HOP-62 NSCLC; 70.8% in the assay on NCI-H460 lung; 15.7% in the assay with HOP-92 NSCLC. Moreover, the growth is 52.8% with NCI-H522 lung; 61.9% in the assay on 786-0 renal; 113% in the assay on COLO 205 colon; 87.9% in the assay on K-562 leukemia; 128% with MALME-3M melanoma; 36.8% with MDA-MB-231 breast. Also, the growth with SF-268 CNS is 52.4%; with SF-295 CNS, 93.8%; in the assay on SF-539 CNS, 11.7%; with UACC-257 melanoma, 54.7%; in the assay on M14 melanoma, 77.4%.

As to `O=C(/C=C/c1ccc([N+](=O)[O-])cc1)c1ccc2c3c(cccc13)CC2`, the growth with NCI-H23 lung was 67.9%; in the assay on NCI-H226 lung, 66.9%; with NCI-H322M lung, 78.4%; with HOP-62 NSCLC it was 53.9%; in the assay with NCI-H460 lung, 38.4%; in the assay on HOP-92 NSCLC it was 55%. The growth is 70.4% with NCI-H522 lung; 83.9% in the assay on 786-0 renal; 49% with COLO 205 colon; 38.7% in the assay on DU-145 prostate; 44.8% in the assay with K-562 leukemia; 79.7% with MALME-3M melanoma. The growth is 81.4% in the assay with MDA-MB-231 breast; 80.9% in the assay with SF-268 CNS; -17.9% (active) in the assay with SF-295 CNS; 33.1% with SF-539 CNS; 3.27% (active) in the assay with UACC-257 melanoma; 95.3% in the assay on M14 melanoma.

Regarding `O=C(/C=C(\Nc1ccccc1)c1ccccc1)c1cn(-c2ccc([N+](=O)[O-])cc2)nn1`, the growth in the assay on NCI-H23 lung was 91.4%; in the assay on NCI-H226 lung, 95.3%; in the assay on NCI-H322M lung, 82.8%; in the assay on HOP-62 NSCLC, 101%; in the assay on NCI-H460 lung, 91%; in the assay on HOP-92 NSCLC, 95%. Moreover, the growth was 86.1% in the assay with NCI-H522 lung; 92.1% in the assay with 786-0 renal; 97.2% in the assay with COLO 205 colon; 125% in the assay on DU-145 prostate; 73.8% in the assay with K-562 leukemia; 103% in the assay with MALME-3M melanoma. Besides, the growth was 103% in the assay with MDA-MB-231 breast; 98.3% in the assay with SF-268 CNS; 73.3% in the assay on SF-295 CNS; 94.9% in the assay with SF-539 CNS; 42.4% in the assay on UACC-257 melanoma; 97.6% in the assay with M14 melanoma.

Turning to `N#Cc1ncc(-c2ccc(C(F)(F)F)cc2)c(NC2CCCCCC2)n1`, the growth was 29.9% in the assay on NCI-H23 lung; 35.1% in the assay on NCI-H226 lung; 78.2% in the assay with NCI-H322M lung; 43.9% with HOP-62 NSCLC; 29.8% with NCI-H460 lung; -22.6% (active) in the assay with HOP-92 NSCLC. In addition, the growth with NCI-H522 lung is -4.74% (active); in the assay on 786-0 renal, 37.9%; in the assay on COLO 205 colon, 7.19% (active); in the assay with DU-145 prostate, 60.5%; in the assay with K-562 leukemia it was 13.6%; in the assay with MALME-3M melanoma, -49.2% (active). In addition, the growth was 56.3% in the assay on MDA-MB-231 breast; 36.6% in the assay with RXF 393 renal; 39.3% with SF-268 CNS; -29.5% (active) in the assay on SF-295 CNS; 74.4% in the assay with SF-539 CNS; 22.4% with M14 melanoma.

As to `COC(=O)C1CCN(S(=O)(=O)c2ccc(-c3ccccc3)cc2)CC1`, the growth was 97.7% with NCI-H23 lung; 93.3% in the assay on NCI-H226 lung; 116% with NCI-H322M lung; 113% in the assay on HOP-62 NSCLC; 110% in the assay on NCI-H460 lung; 86.8% in the assay on HOP-92 NSCLC. The growth was 99.8% in the assay with NCI-H522 lung; 113% in the assay with 786-0 renal; 108% with COLO 205 colon; 110% in the assay with DU-145 prostate; 103% in the assay on K-562 leukemia; 122% in the assay with MALME-3M melanoma. In addition, the growth with MDA-MB-231 breast is 115%; in the assay on SF-268 CNS, 102%; in the assay on SF-295 CNS, 195%; with SF-539 CNS it was 101%; in the assay with UACC-257 melanoma it was 62.7%; in the assay on M14 melanoma, 107%.

On to `O=C(Nc1nc(-c2ccc(Cl)cc2)cs1)c1cc(-c2ccc(Br)cc2)nc2ccc(Cl)cc12`, for which the growth with NCI-H23 lung is 33.5%; in the assay on NCI-H226 lung, 71.2%; in the assay with NCI-H322M lung it was 92.1%; in the assay with HOP-62 NSCLC, 37.2%; in the assay with NCI-H460 lung it was 108%; with HOP-92 NSCLC, 5.28% (active). For the same compound, the growth is 75.3% with NCI-H522 lung; 43% with 786-0 renal; 89.1% in the assay with COLO 205 colon; 55.6% in the assay on DU-145 prostate; 25.2% in the assay on K-562 leukemia; 44.6% in the assay on MALME-3M melanoma. The growth in the assay on MDA-MB-231 breast was 37.8%; with RXF 393 renal it was 98.6%; in the assay on SF-268 CNS it was 31.6%; in the assay with SF-295 CNS, 91%; with SF-539 CNS, 2.4% (active); with M14 melanoma, -16.8% (active).

Take `O=C(N/N=C/c1cccc(O)c1)c1ccc(C(F)(F)F)nc1Nc1cccc(C(F)(F)F)c1`: the growth in the assay with NCI-H23 lung was 13.4%; in the assay on NCI-H226 lung, 12.6%; in the assay with NCI-H322M lung, -6.79% (active); with HOP-62 NSCLC, -32.9% (active); with NCI-H460 lung, 11.5%; in the assay with HOP-92 NSCLC, -28.4% (active). For the same compound, the growth is -7.57% (active) in the assay on NCI-H522 lung; -13.8% (active) in the assay with 786-0 renal; -0.875% (active) in the assay on COLO 205 colon; 5.13% (active) with K-562 leukemia; 1.33% (active) in the assay on MALME-3M melanoma; -26.8% (active) in the assay on MDA-MB-231 breast. Besides, the growth was 17.6% in the assay on SF-268 CNS; -39.3% (active) in the assay on SF-295 CNS; 7.23% (active) in the assay on SF-539 CNS; 19.6% in the assay with UACC-257 melanoma; 35.7% with M14 melanoma.

With `C[C@H]1C(=O)N2c3ccccc3[C@@]3(O)C[C@@H](n4cnc5ccccc5c4=O)C(=O)N1[C@@H]23`, the growth was 106% in the assay with NCI-H23 lung; 98.1% with NCI-H226 lung; 109% with NCI-H322M lung; 97.4% in the assay on HOP-62 NSCLC; 107% in the assay with NCI-H460 lung; 102% in the assay on HOP-92 NSCLC. Further, the growth was 92.5% in the assay on NCI-H522 lung; 102% in the assay on 786-0 renal; 110% in the assay with COLO 205 colon; 123% in the assay on DU-145 prostate; 99.2% with K-562 leukemia; 107% with MALME-3M melanoma. Further, the growth was 110% with MDA-MB-231 breast; 112% in the assay on SF-268 CNS; 130% in the assay with SF-295 CNS; 101% with SF-539 CNS; 66.8% in the assay on UACC-257 melanoma; 108% in the assay with M14 melanoma.
